# Compound activity (PubChem BioAssay)
# Hits are enriched below; roughly 7.3% of the tested compounds scored in any of these assays.
# NPC1 prom act = qHTS Assay for NPC1 Promoter Activators. Huh7 NPC1 promoter luciferase reporter, 24 h. Potency, µM (titrated, usually from 9.22 µM), without a hit: at the highest dose activation, hits mostly activators. actives 2.4% (n = 320,000); note: % of control where 0% means no effect; nearly all actives have a fitted effect of over 60% in size
#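 Compounds in DMSO were transferred onto Huh7 NPC1-luciferase reporter cells pre-incubated 2 h; after 24 h at 37 °C, Amplite reagent was dispensed and luminescence recorded 10 min later.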
# SMN2 splice enh = qHTS Assay for Enhancers of SMN2 Splice Variant Expression; HEK293 SMN2-luciferase splicing reporter, luminescence, 30-36 h; Potency, µM (series often up to 46.1 µM), for inactives: at the top dose activity change, positive = activation, most hits filed as activators; actives 2.8% (n = 210,000); AID 1458, 2008; note: % of control where 0% means no effect; nearly all actives have a fitted effect of over 55% in size
#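 HEK293 cells carry an SMN2 […]–luciferase reporter in which exon 7 inclusion puts luciferase in frame. Cells were plated 10-12 h before compound addition, then incubated 30-36 h at 37C. ONE-Glo luminescence was read; sodium butyrate at 4.5 mM final served as control.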
# KinaseGlo FLuc = Counterscreen for Luciferase (Kinase-Glo TM) Inhibition; Luciferin 4-monooxygenase (Photuris pensylvanica), Q27757; Kinase-Glo luciferase, ATP luminescence, 8 min; Potency, µM (doses to about 38.3 µM), for the others: at the top dose activity change, negative = inhibition, most hits filed as inhibitors; actives 0.28% (n = 200,000); note: % is set by controls: 0 for no effect and ±100 for the full control effect; nearly all actives have a fitted effect of over 60% in size
#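 Light output from Kinase-Glo luciferase with luciferin and 10 uM ATP in 50 mM imidazole pH 7.2, KCl, MgCl2, Tween 20, BSA; compound pin-delivered, 8-min ambient incubation, then luminescence read.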
# FLuc modulator = qHTS profiling assay for firefly luciferase inhibitor/activator using purifed enzyme and Km concentrations of substrates (counterscreen for miR-21 project); Luciferin 4-monooxygenase (Photinus pyralis), P08659; purified FLuc, Km substrates, luminescence inhibition; Potency, µM (series often up to 57.5 µM), without a hit: at the top dose activity change, negative = inhibition, actives largely listed as inhibitors; actives 6.9% (n = 360,000); AID 588342, 2011;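 note: plate controls were vehicle for no effect and reference inhibitor for full effect; nearly all actives have a fitted effect of over 55% in size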
# Target sequence (P08659 whole entry, looked up): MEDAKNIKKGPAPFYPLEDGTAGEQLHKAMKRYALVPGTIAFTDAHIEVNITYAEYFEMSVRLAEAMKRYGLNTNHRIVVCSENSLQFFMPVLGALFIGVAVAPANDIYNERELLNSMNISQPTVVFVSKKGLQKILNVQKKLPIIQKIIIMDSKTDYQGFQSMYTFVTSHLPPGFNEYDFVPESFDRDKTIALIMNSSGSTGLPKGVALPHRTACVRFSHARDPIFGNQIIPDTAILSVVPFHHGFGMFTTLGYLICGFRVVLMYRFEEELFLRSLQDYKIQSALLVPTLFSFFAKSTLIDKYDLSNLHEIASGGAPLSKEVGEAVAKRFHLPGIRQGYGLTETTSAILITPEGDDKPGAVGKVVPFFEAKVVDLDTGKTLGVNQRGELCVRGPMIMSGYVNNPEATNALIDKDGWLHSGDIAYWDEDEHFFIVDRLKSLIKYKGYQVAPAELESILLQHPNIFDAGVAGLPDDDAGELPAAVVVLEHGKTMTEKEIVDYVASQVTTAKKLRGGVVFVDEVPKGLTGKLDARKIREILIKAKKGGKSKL
#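 Purified P. pyralis luciferase, 10 nM final, with Km-level 10 uM D-luciferin and 10 uM ATP in 50 mM Tris acetate pH 7.5, 10 mM Mg acetate, 0.01% Tween-20, 0.05% BSA; 6-point qHTS titration about 60 µM downward; luminescence read.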
# Rab9 promoter act = qHTS Assay for Rab9 Promoter Activators; Huh7 Rab9 promoter-luciferase reporter, luminescence, 24 h; Potency, µM (highest dose often 9.22 µM), inactives show at the top dose activation, negative = inhibition, hits mostly activators; actives 2.8% (n = 320,000); note: % of control where 0% means no effect; nearly all actives have a fitted effect of over 60% in size
#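 Quantitative HTS format; Huh7 Rab9-luciferase reporter cells (1500/well) receive compound 2 h post-plating, incubate 24 h at 37 °C, then get luciferase reagent for 10 min before luminescence reading.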
# * = called active by the depositor; ? = inconclusive; . = not tested or not shown; [ ] = remark or other dose. Calls come from the whole dose curve; as a rule, active = well fitted curve in the direction sought with a large enough effect; inconclusive = small, poorly fitted or top-dose-only effect, or another doubt; inactive = no such curve, though single readings can be large; an effect the other way counts as inactive or inconclusive. Potency is the fitted concentration of half-maximal effect.
SMILES,NPC1 prom act,SMN2 splice enh,KinaseGlo FLuc,FLuc modulator,Rab9 promoter act
Cc1csc(NC(=O)[C@@H](NC(=O)c2ccccc2)C(C)C)n1,-1%,-5%,1%,-1%,-7%
Cc1ccc(NC(=O)c2oc3ccc4c(c3c2C)C(=O)CC(C)(C)O4)c(C)c1,.,.,.,4.3µM*,.
CCOC(=O)c1cnc2ccc(C)cc2c1Nc1ccc(N(CC)CC)cc1,.,-62%,.,?,.
CCC(=O)OCc1cnc(C)c2oc(=O)c(C(=O)Nc3ccccc3C(F)(F)F)cc12,.,.,.,0%,.
CCC(=O)Nc1ccc(-c2nc3ccccc3c(=O)o2)cc1,-1%,-5%,-15%,1.3µM*,4%
O=C(O)c1ccc(CNCc2ccccc2Cl)s1,.,-2%,.,-17%,.
CCCc1nn(-c2ccccc2)c2c1C(c1cccs1)C(C#N)=C(N)O2 (stereo unspecified),-1%,-10%,6%,-6%,2%
CCOC(=O)c1noc2ncn(CC(=O)Nc3ccc(OC)c(Cl)c3)c(=O)c12,.,.,.,17%,.
COC(=O)c1ccc(OC(=O)c2ccccc2F)cc1,1%,-4%,-3%,13µM*,-2%
O=C(Nc1ccc(Cl)cc1)N1CCC(c2ccccc2)C1 (stereo unspecified),1.6µM*,13µM*,-1%,3.8µM*,1.1µM*
CC(=O)c1ccc(Nc2nc(=O)c3cccnc3s2)cc1,.,?,-1%,-10%,.
CC(=O)Nc1ccc(-c2csc(NNC(=O)c3ccc(C)cc3)n2)cc1,-4%,-17%,0%,2%,-3%
CCN(CC)Cc1c(O)ccc2c(=O)c(-c3ccc4c(c3)OCCO4)coc12,2%,-6%,-3%,2%,-10%
COc1cccc2c1cc1c(=O)n(CC(=O)O)nc(C)n12,.,3%,.,-1%,.
COc1ccc(C2(C)NC(=O)N(CC(=O)Nc3ccc(-c4nc5ccc(C)cc5s4)cc3)C2=O)cc1 (stereo unspecified),4µM*,7.1µM*,-3%,3.4µM*,2.2µM*
Fc1cccc(Cl)c1Cn1nnc(-c2ccc3c(c2)OCO3)n1,?,13µM*,5%,12µM*,?
Cc1ccc(NC(=O)c2ccc(Cn3cc(Cl)cn3)o2)c(C)c1,0%,.,.,-2%,-4%
CC(C)(C)c1cc(NCCCn2ccnc2)n2ncc(-c3ccc(Cl)cc3)c2n1,22%,6%,-1%,27µM*,29%
Cc1cccc(NC(=O)c2ccccc2NC(=O)C2CCCCC2)c1C,2%,-1%,-2%,17µM*,-2%
O=C(O)c1ccccc1COc1ccccc1Cl,4%,26%,-2%,15µM*,0%
Cc1ccc(SCC(=O)Nc2cc([N+](=O)[O-])ccc2O)cc1,4%,.,0%,17µM*,7%
CCOc1ccc(CN(C(=O)c2cc(=O)c3cc(Cl)ccc3o2)C2CCS(=O)(=O)C2)cc1 (stereo unspecified),.,?,.,1%,.
O=C(NCCS(=O)(=O)N1CCN(c2ccc(F)cc2)CC1)C(c1ccccc1)c1ccccc1,.,.,.,-11%,.
COc1ccc(C(=O)COC(=O)CCn2nnc(-c3cccc(O)c3OC)n2)cc1,-1%,-1%,-7%,9.5µM*,4%
COc1ccc(CNC(=O)CCCN2C(=O)CCn3nc(-c4cn(C)c5ccccc45)cc32)cc1,.,.,.,-4%,.
SMILES,NPC1 prom act,SMN2 splice enh,KinaseGlo FLuc,FLuc modulator,Rab9 promoter act
CCn1cc(/C=N/O)c(C)n1,-4%,?,-2%,5%[2.3 µM],13%
COc1ccc(N2Nc3n[nH]c(N)c3N2)cc1,20%,?,2%,27µM*,?
O=C(Nc1cccs1)Nc1cccnc1Cl,1%,.,.,?,-39%
C/C(=N\OCc1nc2ccccc2c(=O)n1/N=C/c1cc(C)cc([N+](=O)[O-])c1O)c1ccccc1,13%,.,.,27µM*,-5%
O=C(OCc1nc2ccccc2[nH]1)C12CC3CC(CC(C3)C1)C2,-5%,-11%,-1%,?,-5%
COc1c(O)ccc(/C=C(\C#N)c2nc3ccccc3[nH]2)c1[N+](=O)[O-],6%,18%,-2%,27µM*,12%
Cn1c(N2CCOCC2)c(/C=N/OC(=O)c2ccc(F)cc2)c2ccccc21,-18%,-70%,-2%,9.5µM*,-33%
Cc1cc(C)cc(-n2c(SCC(=O)N3CCOCC3)nc3c([nH]c4ccccc43)c2=O)c1,.,.,.,0%,.
COC(=O)c1ccc2c(c1)N(Cc1nc(-c3cccc(C)c3)oc1C)C(=O)C1CCCN21 (stereo unspecified),1%,10µM*,-5%,-1%,2%
Cc1cc(NC(=O)OC2CCCCC2)ccc1[N+](=O)[O-],2.8µM*,.,.,7.6µM*,2.8µM*
Cc1cc(C)nc(SCC(=O)c2ccc(F)cc2)n1,9%,.,.,-13%,21%
O=C(Nc1nc(-c2ccc(Cl)cc2)cs1)C1CCCO1 (stereo unspecified),27%,25%,2%,15µM*,?
Cc1nn2c(C)c(C(=O)NCc3cccc(Br)c3)cnc2c1-c1ccccc1,.,.,.,-11%,.
CCOc1ccccc1NC(=O)COc1ccc2c(c1)OCO2,16%,.,.,-56%,0%
CC(C)c1nn2c(=O)cc(COC(=O)c3cccs3)nc2s1,.,.,.,11µM*,.
CC1=NN(C(N)=S)C(=O)C1N=Nc1ccc(C)cc1C (stereo unspecified),?,14µM*,-4%,4.8µM*,?
CCOc1ccc(-n2c(SCC(=O)N3CCc4ccccc43)nc3c([nH]c4ccccc43)c2=O)cc1,.,.,.,1%,.
CCC1CN(CC(=O)NCc2cccc(Br)c2)c2ccccc2S1 (stereo unspecified),.,.,.,-2%,.
CCCn1nnc(NC(=O)c2ccc(OC)cc2)n1,4µM*,?,-3%,21µM*,?
N#Cc1cc2c(nc1SCc1ccncc1)CCC2,?,11µM*,-2%,?,?
Fc1ccc(Nc2ccnc(Nc3ccc(F)cc3)n2)cc1,?,.,8%,8.5µM*,?
CC1=C(C)C[C@@]23CCCN2C(=O)CCC[C@H]3C1,.,.,2%[39.9 µM],.,.
O=C(CCC1CCCC1)N1CCN(C(=O)c2cccnc2)CC1,5%,4%,-2%,0%,1%
COc1ccc(CCNC(=O)c2cc(=O)[nH]c3ccc(S(=O)(=O)N4CCCCC4)cc23)cc1OC,.,.,.,3%,.
O=C(Nc1cccc(-c2csc(Nc3ccc(Cl)cc3)n2)c1)c1ccccc1,-3%,.,.,12µM*,3%
C=CCc1ccc(OC(=O)c2ccccc2)c(OC)c1,-4%,-5%,0%,6.7µM*,-2%
COc1cccc(COc2ccc3ccc(=O)oc3c2)c1,?,.,.,13µM*,3.2µM*
